Results as given in PubChem BioAssay.
Active and inactive are the calls of the source.

Experiments:
[1] = optical density shifts of acrAB sulA E. coli – strain DRC41, OD650, 48 h, E. coli filamentation inducer project, primary screen (AID 1152); conditions: higher = more signal, called active from +8 up or from −8 down;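 also: E. coli MC1000 strain DRC41 lacking acrAB efflux pump and sulA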
[2] = probe aLefty1 binding on compound microarray – biochemical, small-molecule microarray, 635/667 nm fluorescence, primary screen (AID 1153); conditions: higher = more signal;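 also: score merges spot fluorescence with signal-to-noise ratio from the scanned slide images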
[3] = plasmodial surface anion channel blockers, osmotic lysis – cell-based, P. falciparum Indochina, OD700, 1 h, primary screen (AID 1154); conditions: P. falciparum Indochina infected RBC osmotic lysis, higher = more signal, called active from +8 up or from −8 down
[4] = plasmodial surface anion channel blockers, osmotic lysis – cell-based, P. falciparum Indochina, OD700, 2 h, primary screen (AID 1155);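 also: lysis reports solute entry through the parasite surface anion channel PSAC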; conditions: P. falciparum Indochina infected erythrocytes, higher = more signal, called active from +8 up or from −8 down
[5] = changes in parasitized red cell lysis, either direction – P. falciparum Indochina, OD700, 3 h, PSAC antagonist project, primary screen (AID 1156); conditions: P. falciparum-infected erythrocytes, osmotic lysis, higher = more signal, called active from +8 up or from −8 down
[6] = plasmodial surface anion channel blockers, osmotic lysis – cell-based, P. falciparum Indochina, OD700, 18 h, primary screen (AID 1157); conditions: P. falciparum Indochina infected erythrocytes, osmotic lysis OD700, 18 h; higher = more signal, called active from +8 up or from −8 down
[7] = S6 kinase pathway phospho-S6 level changes – cell-based, A549, cytoblot, luminescence, serum-stimulated, primary screen (AID 1158); conditions: 5 h, higher = more signal;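 also: serum-stimulated A549 lung adenocarcinoma cells; signal is phosphorylated S6 detected by cytoblot immunostaining with HRP secondary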
[8] = molecular target: NADPH oxidase 2 (Homo sapiens) (UniProt P04839); experiment: compounds shifting NOX2 Amplex Red fluorescence – cell-based, HEK293-NOX2, PMA-stimulated, NOX inhibitor project, primary screen (AID 1159); conditions: 45 min, higher = more signal, called active from +8 up or from −8 down; also: test concentration not given here
[9] = molecular target: NADPH oxidase 4 (Homo sapiens) (UniProt Q9NPH5); experiment: compounds shifting NOX4 Amplex Red fluorescence – cell-based, HEK293-NOX4, tetracycline-induced, NOX inhibitor project, primary screen (AID 1160); conditions: HEK293-NOX4, Amplex Red H2O2 fluorescence, 45 min; higher = more signal, called active from +8 up or from −8 down
[10] = molecular target: NADPH oxidase 5 (Homo sapiens) (UniProt Q96PH1); experiment: compounds shifting NOX5 Amplex Red fluorescence – cell-based, HEK293-NOX5, NOX inhibitor project, primary screen (AID 1161); conditions: HEK293-NOX5, ionomycin, 45 min, higher = more signal
[11] = compound effects on lung adenocarcinoma cell viability – A549, calcein-AM fluorescence, 48 h, basal, profiling panel (AID 1162); conditions: higher = more signal; also: test concentration not given here
[12] = compound effects on differentiated 3T3-L1 adipocyte viability – cell-based, 3T3-L1 adipocytes, calcein-AM fluorescence, 48 h, basal, profiling panel (AID 1163); conditions: 3T3-L1 adipocytes viability, higher = more signal; also: test concentration not given here
[13] = compound effects on hepatocellular carcinoma cell viability – HepG2, calcein-AM fluorescence, 48 h, basal, profiling panel (AID 1164); conditions: higher = more signal; also: test concentration not given here
[14] = compound effects on multiple myeloma cell viability – MM1S, calcein-AM fluorescence, 48 h, basal, profiling panel (AID 1165); conditions: higher = more signal; also: test concentration not given here
[15] = calcein-AM signal in unstimulated myeloma cells – cell-based, calcein-AM fluorescence, 48 h, PK04 Diversity Set, profiling panel (AID 1166); conditions: RPMI8226 myeloma viability, higher = more signal;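 also: cells grown under basal conditions without added stimulus; test concentration not given here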
[16] = JC-1 mitochondrial signal, unstimulated HepG2 cells – cell-based, JC-1 fluorescence, 24 h, 100 nL compound, profiling panel (AID 1167); conditions: HepG2 mitochondrial potential, higher = more signal; also: test concentration not given here
[17] = JC-1 mitochondrial signal, unstimulated adipocytes – cell-based, JC-1 fluorescence, 3T3-L1 adipocytes, 24 h, 100 nL compound, profiling panel (AID 1168); conditions: JC-1 mitochondrial fluorescence, higher = more signal, called active from +8 up or from −8 down; also: test concentration not given here
[18] = JC-1 mitochondrial signal, unstimulated myeloma cells – cell-based, JC-1 fluorescence, RPMI8226, 24 h, 100 nL compound, profiling panel (AID 1169); conditions: JC-1 mitochondrial potential fluorescence, higher = more signal; also: test concentration not given here
[19] = JC-1 mitochondrial signal, unstimulated MM1S myeloma – cell-based, JC-1 fluorescence, 24 h, 100 nL compound, profiling panel (AID 1170); conditions: MM1S mitochondrial potential, higher = more signal; also: test concentration not given here
[20] = resazurin metabolic signal in A549 cells – cell-based, resazurin fluorescence, 24 h, PK04 Diversity Set, profiling panel (AID 1171); conditions: A549 viability, higher = more signal, called active from +8 up or from −8 down; also: test concentration not given here

Chain of NADPH oxidase 5 (Homo sapiens) (Q96PH1 whole entry, looked up): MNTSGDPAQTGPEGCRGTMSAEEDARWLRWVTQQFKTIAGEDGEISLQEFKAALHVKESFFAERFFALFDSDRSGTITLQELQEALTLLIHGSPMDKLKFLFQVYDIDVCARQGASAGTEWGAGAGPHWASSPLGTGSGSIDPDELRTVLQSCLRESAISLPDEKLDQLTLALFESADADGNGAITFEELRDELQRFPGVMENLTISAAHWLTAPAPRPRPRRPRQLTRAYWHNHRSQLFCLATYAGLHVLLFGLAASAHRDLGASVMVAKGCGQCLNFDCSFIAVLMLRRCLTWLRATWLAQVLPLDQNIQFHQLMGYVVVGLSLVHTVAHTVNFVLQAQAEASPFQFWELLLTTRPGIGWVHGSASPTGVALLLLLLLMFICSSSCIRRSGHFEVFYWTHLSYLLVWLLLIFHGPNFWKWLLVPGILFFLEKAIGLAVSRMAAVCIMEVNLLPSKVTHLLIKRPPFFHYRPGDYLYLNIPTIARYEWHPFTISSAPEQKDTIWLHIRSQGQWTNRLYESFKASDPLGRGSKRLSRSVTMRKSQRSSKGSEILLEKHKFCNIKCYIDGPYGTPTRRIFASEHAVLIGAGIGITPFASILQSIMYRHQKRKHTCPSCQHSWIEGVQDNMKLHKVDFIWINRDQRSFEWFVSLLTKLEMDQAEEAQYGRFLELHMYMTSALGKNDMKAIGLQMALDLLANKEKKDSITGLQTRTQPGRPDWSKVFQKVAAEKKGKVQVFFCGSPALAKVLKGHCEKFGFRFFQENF
Chain of NADPH oxidase 4 (Homo sapiens) (Q9NPH5 whole entry, looked up): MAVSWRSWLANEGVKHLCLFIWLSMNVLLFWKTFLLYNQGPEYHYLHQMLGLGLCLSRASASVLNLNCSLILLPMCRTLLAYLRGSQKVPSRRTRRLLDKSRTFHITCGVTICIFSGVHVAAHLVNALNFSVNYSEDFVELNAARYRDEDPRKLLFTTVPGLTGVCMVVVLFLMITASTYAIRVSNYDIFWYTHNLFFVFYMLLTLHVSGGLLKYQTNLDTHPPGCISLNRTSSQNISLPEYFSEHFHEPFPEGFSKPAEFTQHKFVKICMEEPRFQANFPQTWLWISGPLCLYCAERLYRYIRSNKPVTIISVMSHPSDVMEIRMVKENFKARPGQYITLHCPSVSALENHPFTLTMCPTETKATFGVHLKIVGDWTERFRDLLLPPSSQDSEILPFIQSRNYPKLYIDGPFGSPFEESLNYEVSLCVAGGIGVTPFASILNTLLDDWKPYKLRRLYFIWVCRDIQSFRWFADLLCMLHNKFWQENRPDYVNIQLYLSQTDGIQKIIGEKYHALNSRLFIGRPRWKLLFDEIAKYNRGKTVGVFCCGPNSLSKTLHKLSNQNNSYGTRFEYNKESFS
Chain of NADPH oxidase 2 (Homo sapiens) (P04839 whole entry, looked up): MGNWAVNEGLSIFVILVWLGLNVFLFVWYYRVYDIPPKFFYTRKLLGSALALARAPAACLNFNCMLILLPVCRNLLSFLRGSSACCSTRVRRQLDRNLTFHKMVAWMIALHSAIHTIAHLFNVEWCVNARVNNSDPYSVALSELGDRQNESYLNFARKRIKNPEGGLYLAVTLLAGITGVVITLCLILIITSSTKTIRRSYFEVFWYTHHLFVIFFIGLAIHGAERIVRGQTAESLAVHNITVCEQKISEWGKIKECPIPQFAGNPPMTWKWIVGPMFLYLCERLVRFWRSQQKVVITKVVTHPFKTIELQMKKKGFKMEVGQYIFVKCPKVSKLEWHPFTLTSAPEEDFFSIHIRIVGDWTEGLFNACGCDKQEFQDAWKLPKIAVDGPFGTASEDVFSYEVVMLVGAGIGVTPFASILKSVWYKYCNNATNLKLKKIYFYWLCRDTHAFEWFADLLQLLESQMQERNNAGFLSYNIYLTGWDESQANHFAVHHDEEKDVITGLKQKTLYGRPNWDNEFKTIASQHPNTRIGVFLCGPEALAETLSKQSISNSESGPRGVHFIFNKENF

SMILES | z-score [1] | composite z-score [2] | z-score [3] | z-score [4] | z-score [5] | z-score [6] | z-score [7] | z-score [8] | z-score [9] | z-score [10] | z-score [11] | z-score [12] | z-score [13] | z-score [14] | z-score [15] | z-score [16] | z-score [17] | z-score [18] | z-score [19] | z-score [20]
COCCOC(=O)N1C(=O)[C@@]2(c3cc(C#CCCO)ccc31)[C@H](C(=O)N1CCCCCCC1)[C@H]1C(=O)O[C@H](c3ccccc3)[C@H](c3ccccc3)N1[C@@H]2c1ccccc1OCCO | -0.82 (inactive) | 2.52 | 0.56 (inactive) | 0.654 (inactive) | 0.0531 (inactive) | 0.336 (inactive) | -0.319 | 1.96 (inactive) | 0.843 (inactive) | 1.73 | 0.862 | 1.45 | 0.566 | -2.12 | -1.62 | -0.292 | -0.0643 (inactive) | -0.815 | -0.513 | 1 (inactive)
C[C@@]12COC[C@]13C=C(Br)[C@H](C2)[C@@]1(CO1)C3=O | -0.745 (inactive) | -0.0003 | -0.526 (inactive) | -0.0824 (inactive) | -0.347 (inactive) | -0.161 (inactive) | -0.788 | 0.51 (inactive) | 0.527 (inactive) | 0.119 | 0.109 | -0.245 | -0.318 | -1.75 | -0.31 | -1.47 | -0.24 (inactive) | 0.253 | -1.12 | -0.557 (inactive)
[N-]=[N+]=Nc1ccccc1C[C@]1(C(=O)O)N=C(c2ccc(OCCCO)cc2)O[C@H]1c1ccccc1 | 0.174 (inactive) | -0.007 | 18.4 (active) | 2.83 (inactive) | 1.35 (inactive) | 0.589 (inactive) | -0.138 | 0.22 (inactive) | 0.818 (inactive) | 0.857 | 0.855 | -0.221 | 1.28 | 0.565 | 0.272 | -0.924 | -0.297 (inactive) | -0.954 | -0.547 | -0.605 (inactive)
C=C(/C(=C/C[C@@H](OC(=O)c1ccncc1)c1cccc(OCCO)c1)c1cnc2ccccc2c1)C(C)C | 0.172 (inactive) | 0.13 | 13.7 (active) | 1.86 (inactive) | 1.32 (inactive) | 0.897 (inactive) | 0.199 | -1.34 (inactive) | -0.507 (inactive) | -0.782 | 0.509 | 1.55 | 0.0856 | -2.52 | -0.467 | 1.42 | -0.45 (inactive) | -0.533 | 0.817 | 0.128 (inactive)
[N-]=[N+]=Nc1ccccc1C[C@]1(C(=O)O)N=C(c2ccc(OCCCO)cc2)O[C@H]1c1ccccc1N=[N+]=[N-] | 0.476 (inactive) | 0.612 | 30.8 (active) | 27.6 (active) | 2.88 (inactive) | 4.45 (inactive) | -0.0428 | -2.72 (inactive) | 0.551 (inactive) | -2.15 | -0.35 | 0.22 | 0.0698 | -2.38 | -1.43 | -0.914 | -0.424 (inactive) | -0.739 | 0.51 | -0.371 (inactive)
C=CCC(OC(C)=O)[C@@H]1[C@@H](N(Cc2ccc(-c3cccc(C(F)(F)F)c3)o2)C(=O)Cc2ccc(OC)cc2)c2cc(OCCCO)ccc2N1C(=O)Cc1ccc2ccccc2c1 (stereo not given in full) | -0.597 (inactive) | 0.0026 | 0.572 (inactive) | 0.214 (inactive) | 1.83 (inactive) | 0.165 (inactive) | 0.258 | -1.6 (inactive) | -1.4 (inactive) | -1.11 | 0.553 | 1.78 | 0.73 | -0.499 | -1.14 | 1.94 | -0.3 (inactive) | 0.114 | 0.296 | -0.674 (inactive)
COC(=O)[C@@]1(Cc2ccccc2CN=[N+]=[N-])N=C(c2ccc(OCCCO)cc2)O[C@H]1c1ccccc1 | -0.571 (inactive) | 0.105 | 23.6 (active) | 19.8 (active) | 0.882 (inactive) | 3.64 (inactive) | 0.216 | -2.19 (inactive) | -0.348 (inactive) | -2.48 | -2.84 | 0.658 | -4.68 | -3.57 | -4.03 | -2.06 | 0.315 (inactive) | -1.01 | -2.53 | -2.6 (inactive)
